The source made the active and inactive calls.
Assays:
[1] = tested on: Human papillomavirus type 1a protein E7 (residues 44-93); assay: HPV1a E7 fragment binders on microarrays, primary screen, biochemical, small-molecule microarray, residues 44-93, 635 nm fluorescence (AID 1108); conditions: small-molecule microarray binding, fluorescence 635 nm; higher = more signal;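 note: E7 fragment applied at 1 µg/mL in TBST for 1 h at 4 C; score combines spot fluorescence with its signal to noise ratio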
[2] = modulators of HCV replicon luciferase signal, primary screen, HCV replication inhibitor project, Huh7 cells, luciferase reporter (AID 1109); conditions: 48 h, higher = more signal;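 note: huh7 hepatoma cells harbouring a luciferase neomycin HCV replicon reporter; luciferase luminescence as measure of HCV replicon replication; test concentration not given here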
[3] = biological target: Left-right determination factor 2 (Homo sapiens) (UniProt O00292); assay: LEFTY2 binders on small-molecule microarrays, primary screen, biochemical, small-molecule microarray, 635 nm fluorescence scan (AID 1110); conditions: LEFTY2 binding, higher = more signal
Left-right determination factor 2 (Homo sapiens), sequence (O00292 whole entry, looked up): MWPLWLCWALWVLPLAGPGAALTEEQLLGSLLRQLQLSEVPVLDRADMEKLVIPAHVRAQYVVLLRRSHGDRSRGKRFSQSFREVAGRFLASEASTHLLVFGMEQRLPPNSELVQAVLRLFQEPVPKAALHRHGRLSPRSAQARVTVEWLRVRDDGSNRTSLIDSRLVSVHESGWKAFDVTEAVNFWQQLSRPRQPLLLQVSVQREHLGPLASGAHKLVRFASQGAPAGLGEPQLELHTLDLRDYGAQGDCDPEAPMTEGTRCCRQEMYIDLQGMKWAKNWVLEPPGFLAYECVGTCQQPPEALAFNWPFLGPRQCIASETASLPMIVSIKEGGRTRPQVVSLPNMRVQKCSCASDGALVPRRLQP

[4] = biological target: Calmodulin-1 (Homo sapiens) (UniProt P0DP23); assay: CALM1 binders on microarrays, EGTA buffer, profiling panel, biochemical, small-molecule microarray, Cy5-labelled CALM1 (AID 1111); conditions: Cy5-CALM1 binding fluorescence, higher = more signal;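 note: labelled calmodulin applied in Tris saline Tween buffer holding calcium plus EGTA and DTT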
[5] = biological target: Calmodulin-1 (Homo sapiens) (UniProt P0DP23); assay: calcium-bound CALM1 binders on microarrays, profiling panel, artefact control for SMM control-protein annotation, biochemical, small-molecule microarray, Cy5-labelled CALM1, plus calcium (AID 1112); conditions: Cy5-CALM1 binding fluorescence, higher = more signal;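 note: score merges spot fluorescence with signal to noise from triplicate slides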
[6] = small-molecule microarray binders of probe aWnt5a, primary screen, biochemical, biotinylated probe, 635/667 nm fluorescence (AID 1113); conditions: higher = more signal;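 note: score merges 667 nm fluorescence intensity with signal-to-noise per printed feature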
[7] = small-molecule microarray binders of probe aShh, primary screen, biochemical, biotinylated probe, 635/667 nm fluorescence (AID 1114); conditions: higher = more signal;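 note: probe is biotin-labelled aShh protein from a stem cell growth factor screen; measures binding of labelled protein to compounds printed on the slide; score merges feature fluorescence at 667 nm with signal-to-noise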
[8] = small-molecule microarray binders of probe aNog, primary screen, biochemical, biotinylated probe, 635/667 nm fluorescence (AID 1115); conditions: higher = more signal;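 note: probe is biotinylated aNog protein used at 0.15 µg/mL for 1 h at 4 C; z-score combines 667 nm fluorescence of each spot with its signal to noise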
[9] = biological target: Torsin-1A-interacting protein 1 (Homo sapiens) (UniProt Q5JTV8); assay: LAP1 binders from COS7 cell lysate, primary screen, small-molecule microarray, 635/667 nm fluorescence (AID 1116); conditions: COS7-hLAP1 lysate binding, 635 nm fluorescence, higher = more signal
Torsin-1A-interacting protein 1 (Homo sapiens), sequence (Q5JTV8 whole entry, looked up): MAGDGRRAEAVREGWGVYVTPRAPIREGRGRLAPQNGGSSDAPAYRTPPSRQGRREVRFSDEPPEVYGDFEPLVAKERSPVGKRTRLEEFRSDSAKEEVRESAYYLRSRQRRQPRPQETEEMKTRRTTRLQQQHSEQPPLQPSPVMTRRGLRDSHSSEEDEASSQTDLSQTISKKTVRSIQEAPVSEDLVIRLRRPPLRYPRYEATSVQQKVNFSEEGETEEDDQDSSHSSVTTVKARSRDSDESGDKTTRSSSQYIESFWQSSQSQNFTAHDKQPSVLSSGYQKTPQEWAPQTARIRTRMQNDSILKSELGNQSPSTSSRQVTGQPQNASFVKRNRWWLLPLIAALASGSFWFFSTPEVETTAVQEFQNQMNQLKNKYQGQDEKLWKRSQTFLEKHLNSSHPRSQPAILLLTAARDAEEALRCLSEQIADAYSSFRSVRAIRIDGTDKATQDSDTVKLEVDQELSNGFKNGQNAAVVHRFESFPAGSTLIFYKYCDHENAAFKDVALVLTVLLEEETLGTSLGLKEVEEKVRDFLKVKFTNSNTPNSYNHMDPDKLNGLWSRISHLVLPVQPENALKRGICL

[10] = biological target: Alpha-bungarotoxin (Bungarus multicinctus) (UniProt P60615); assay: alpha-bungarotoxin binders on microarray, profiling panel, artefact control for SMM control protein annotation, biochemical, small-molecule microarray, Alexa647 label, 635/667 nm fluorescence (AID 1117); conditions: alpha-BTX-A647 binding fluorescence, higher = more signal
Alpha-bungarotoxin (Bungarus multicinctus), sequence (P60615 whole entry, looked up): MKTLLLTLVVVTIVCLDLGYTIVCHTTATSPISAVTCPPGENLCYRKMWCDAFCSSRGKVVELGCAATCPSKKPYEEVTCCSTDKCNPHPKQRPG

Albumin (Bos taurus) = Albumin (Bos taurus) (UniProt P02769); assay: bovine serum albumin binders on microarray, profiling panel, artefact control for SMM control protein annotation, biochemical, small-molecule microarray, Alexa647 label, 635/667 nm fluorescence (AID 1118); conditions: BSA-A647 binding, fluorescence 635 nm, higher = more signal;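 note: score merges 667 nm emission intensity and signal-to-noise per printed compound spot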
Albumin (Bos taurus), sequence (P02769 whole entry, looked up): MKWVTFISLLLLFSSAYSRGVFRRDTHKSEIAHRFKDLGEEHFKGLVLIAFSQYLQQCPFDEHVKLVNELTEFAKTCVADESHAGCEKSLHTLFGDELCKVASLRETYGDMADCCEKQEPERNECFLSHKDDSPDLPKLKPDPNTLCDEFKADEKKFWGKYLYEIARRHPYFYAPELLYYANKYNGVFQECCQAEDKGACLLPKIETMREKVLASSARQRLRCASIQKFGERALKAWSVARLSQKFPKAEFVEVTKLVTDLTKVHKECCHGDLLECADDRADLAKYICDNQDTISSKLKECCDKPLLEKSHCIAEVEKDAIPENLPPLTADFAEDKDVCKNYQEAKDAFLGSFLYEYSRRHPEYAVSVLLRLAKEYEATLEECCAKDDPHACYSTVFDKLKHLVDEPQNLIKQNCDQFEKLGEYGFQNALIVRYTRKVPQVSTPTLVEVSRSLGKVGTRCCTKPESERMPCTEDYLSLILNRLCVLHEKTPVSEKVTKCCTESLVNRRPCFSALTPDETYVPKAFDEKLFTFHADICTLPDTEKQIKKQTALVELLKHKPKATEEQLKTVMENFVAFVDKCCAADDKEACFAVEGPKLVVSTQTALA

[11] = small-molecule microarray binders of probe aXIP, primary screen, biochemical, NeuroSMM set, 635/667 nm fluorescence (AID 1119); conditions: higher = more signal, called active from +8 up or from −8 down;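 note: probe is the protein aXip251-270 applied at 1 µg/mL to compound-printed slides; binding of probe to printed compounds measured as 667 nm fluorescence plus signal to noise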
[12] = small-molecule binders of probe aNOTCH3, primary screen, biochemical, small-molecule microarray, 635/667 nm fluorescence (AID 1120); conditions: higher = more signal;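 note: probe is a biotin-tagged antibody raised against NOTCH3 rather than NOTCH3 protein; score merges spot fluorescence near 667 nm with spot signal to noise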
[13] = small-molecule binders of probe aNOTCH2, primary screen, biochemical, small-molecule microarray, 635/667 nm fluorescence (AID 1121); conditions: higher = more signal;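 note: score merges feature fluorescence read at 667 nm with its signal to noise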
[14] = biological target: Carbonic anhydrase 2 (Homo sapiens) (UniProt P00918); assay: CAII small-molecule binders, profiling panel, biochemical, small-molecule microarray, Alexa647-labelled CAII (AID 1122); conditions: CAII-A647 binding fluorescence, higher = more signal
[15] = COS7 lysate on small-molecule microarray, probe aHis, 635 nm (AID 1123); conditions: COS7 cell lysate, fluorescence, higher = more signal;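 note: z-score combines 667nm fluorescence intensity with signal-to-noise per printed compound spot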
[16] = compound binding in COS7 lysate, probe aLAP1, primary screen, cell lysate, small-molecule microarray (AID 1124); conditions: probe aLAP1, fluorescence, higher = more signal;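 note: lysate comes from COS7 cells expressing LAP1 and is applied at 0.3 µg/mL; score merges spot fluorescence near 667 nm with signal-to-noise over triplicate slides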
Sam68 (KHDRBS1) = assay: Sam68 small-molecule binders, primary screen, biochemical, small-molecule microarray, 635 nm fluorescence (AID 1125); conditions: small-molecule microarray binding, higher = more signal;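 note: score merges 667 nm channel intensity with signal to noise over triplicate slides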
[17] = tested on: Chordin-like protein 2 (CHRDL2); assay: CHRDL2 small-molecule binders, primary screen, biochemical, small-molecule microarray, 635 nm fluorescence (AID 1126); conditions: small-molecule microarray binding, fluorescence 635 nm; higher = more signal;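 note: printed compound slides probed with Chrdl2 protein at 4 µg/mL for 1 h at 4 C; score merges 667 nm emission intensity with signal to noise over three replicate slides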
[18] = biological target: Concanavalin-A (Canavalia ensiformis) (UniProt P02866); assay: ConA small-molecule binders, primary screen, artefact control for SMM control protein annotation, biochemical, small-molecule microarray, Alexa647 label, 635 nm (AID 1127); conditions: ConA-A647 binding fluorescence, higher = more signal;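 note: z combines 667 nm emission intensity with signal-to-noise across three replicate slides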
Concanavalin-A (Canavalia ensiformis), sequence (P02866 whole entry, looked up): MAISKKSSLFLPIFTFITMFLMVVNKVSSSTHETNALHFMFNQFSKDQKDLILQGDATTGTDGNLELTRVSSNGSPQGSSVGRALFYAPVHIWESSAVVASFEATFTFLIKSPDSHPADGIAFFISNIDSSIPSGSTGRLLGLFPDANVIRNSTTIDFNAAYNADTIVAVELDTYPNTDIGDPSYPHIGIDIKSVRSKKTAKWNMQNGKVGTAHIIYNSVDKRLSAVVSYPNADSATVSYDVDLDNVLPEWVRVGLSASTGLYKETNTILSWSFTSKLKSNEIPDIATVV

Structure (SMILES) | composite z-score [1] | z-score [2] | composite z-score [3] | composite z-score [4] | composite z-score [5] | composite z-score [6] | composite z-score [7] | composite z-score [8] | composite z-score [9] | composite z-score [10] | composite z-score (Albumin (Bos taurus)) | composite Z-score [11] | composite z-score [12] | composite z-score [13] | composite z-score [14] | composite z-score [15] | composite z-score [16] | composite z-score (Sam68 (KHDRBS1)) | composite z-score [17] | composite z-score [18]
O=C(NCc1ccccc1)[C@@H]1c2ccccc2C(=O)N(Cc2cc(C(F)(F)F)cc(C(F)(F)F)c2)[C@H]1c1ccc(CO)cc1 | 1.38 | 0.0626 | 0.446 | 0.288 | -0.823 | 0.0257 | -0.0011 | -0.213 | 0.517 | 0.556 | -0.432 | -0.46 (inactive) | 0.104 | -0.008 | 0.185 | 1.55 | 0.92 | 1.3 | 0.755 | 0.609
CCCC=C(CCC)[C@@H](NC(=O)OCC(C)C)c1ccc(C(=O)OC)cc1 | 0.903 | -1.02 | 0.66 | 0.059 | -0.307 | -0.217 | -0.138 | -0.0496 | 0.0246 | -0.376 | -0.0782 | -0.773 (inactive) | -0.0328 | -0.15 | 0.133 | 0.141 | 0.35 | 0.687 | 0.436 | 0.256
COCCCNC(=O)[C@@]1(CCC(=O)OC(C)(C)C)COC(c2ccc(OCCCO)cc2)=N1 | 1.48 | -1.11 | -0.148 | -0.664 | -0.0486 | -0.124 | -0.0169 | -0.603 | 2.01 | 0.778 | 0.483 | 0.507 (inactive) | 0.133 | -0.0485 | 0.619 | 3 | 0.504 | 1.28 | -0.42 | 0.286
O=C1N(CCS(=O)(=O)c2ccccc2)c2ccccc2C[C@]12N=C(c1ccc(OCCCO)cc1)O[C@@H]2c1ccccc1 | 1.42 | -1.74 | 0.845 | 2.28 | 0.565 | 0.0704 | -0.0146 | 0.217 | 1.93 | 1.91 | 0.815 | 1.86 (inactive) | -0.221 | -0.0694 | 0.584 | 3.22 | 2.17 | 1.29 | 1.25 | 1.05
COCCCNC(=O)[C@@]1(CCS(=O)(=O)c2ccccc2)COC(c2ccc(OCCCO)cc2)=N1 | 0.0612 | -0.46 | -0.241 | 2.65 | 1.26 | 0.0919 | 0.363 | 2.04 | 3.1 | 3.34 | 0.595 | 0.197 (inactive) | 0.567 | 0.0551 | 0.919 | 3.36 | 0.706 | 1.14 | -0.804 | 0.945
CN(C)c1ccc(C(O)C2C=CC3C(=O)N(Cc4ccccc4)C(=O)C3N2n2cnnc2)cc1 (stereo not given) | -1.17 | -0.32 | 0.205 | -0.207 | -0.363 | -0.0037 | 0.108 | -0.0086 | 0.304 | 0.255 | -0.184 | 0.111 (inactive) | -0.0023 | -0.0993 | 0.244 | 0.0348 | -0.0894 | -0.671 | 0.245 | -0.46

— PubChem BioAssay
